Our source for the binding signal values is PMC7862700, “An all-to-all approach to the identification of sequence-specific readers for epigenetic DNA modifications on cytosine”.

Holding throughout (test): DAPPL (digital affinity profiling via proximity ligation, sequencing); 10 mM Tris-HCl pH 7.5, 50 mM NaCl, 1 mM DTT, 4% glycerol, room temperature, 30 min; GST-TFs on glutathione beads, 16-mer random dsDNA library, 0.1% formaldehyde crosslink after washing; high values mean tight binding
For experiment [1], the target named is T1, FEV (Homo sapiens, UniProt Q99581 1-238).
T1 sequence: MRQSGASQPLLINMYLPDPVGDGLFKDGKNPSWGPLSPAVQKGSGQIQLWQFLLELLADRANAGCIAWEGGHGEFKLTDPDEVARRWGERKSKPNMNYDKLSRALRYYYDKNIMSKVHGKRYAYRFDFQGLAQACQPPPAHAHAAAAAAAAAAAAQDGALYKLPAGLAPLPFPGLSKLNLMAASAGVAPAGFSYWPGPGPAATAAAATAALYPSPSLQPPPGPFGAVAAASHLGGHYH
Particulars: protein: recombinant; tags: N-terminal GST; dsDNA, one strand shown. The essentials:
(§1)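 In yeast, human transcription factors were expressed with a GST fusion, then pulled down on glutathione beads and given DNA barcodes. Pooled with a tag-only sample, they were exposed to 200 nmole of a 16-mer random double-stranded DNA library (Tris/NaCl/DTT/glycerol buffer, room temperature, 30 min), washed, crosslinked with 0.1% formaldehyde, proximity-ligated using BsaI/T4 ligase for 1 h at 37 °C, PCR-amplified and read on an Illumina NextSeq500. Each hexamer's frequency of reads for a factor, divided by the matching frequency for the tag-only sample, gives the binding signal.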

For experiment [2], the target named is ETV5 (Homo sapiens, UniProt P41161 1-510). Particulars: protein: recombinant; tags: N-terminal GST; dsDNA, one strand shown. The essentials: as §1
ETV5, sequence (P41161 whole entry): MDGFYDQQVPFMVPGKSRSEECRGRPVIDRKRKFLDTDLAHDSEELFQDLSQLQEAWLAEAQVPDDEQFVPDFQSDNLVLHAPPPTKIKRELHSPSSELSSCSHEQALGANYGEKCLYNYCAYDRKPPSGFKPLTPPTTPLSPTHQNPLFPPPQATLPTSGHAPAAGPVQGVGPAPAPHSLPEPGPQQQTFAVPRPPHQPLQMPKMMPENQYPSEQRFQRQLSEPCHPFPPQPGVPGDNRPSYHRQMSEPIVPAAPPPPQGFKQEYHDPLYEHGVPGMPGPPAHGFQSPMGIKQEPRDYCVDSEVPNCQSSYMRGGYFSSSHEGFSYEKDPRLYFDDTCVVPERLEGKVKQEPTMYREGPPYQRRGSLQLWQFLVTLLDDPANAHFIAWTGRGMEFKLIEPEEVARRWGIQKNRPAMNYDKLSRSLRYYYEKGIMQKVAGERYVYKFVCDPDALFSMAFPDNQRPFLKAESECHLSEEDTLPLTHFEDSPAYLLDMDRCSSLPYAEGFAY
Experiment [3] has as its target HSF1 (Homo sapiens, UniProt Q00613 1-529). Particulars: protein: recombinant; tags: N-terminal GST; chain copies: 3; dsDNA, one strand shown. A digest of the protocol:
as §1

The target in experiment [4] is T2, SPIC (Homo sapiens, UniProt Q8N5J4 1-248).
T2 sequence: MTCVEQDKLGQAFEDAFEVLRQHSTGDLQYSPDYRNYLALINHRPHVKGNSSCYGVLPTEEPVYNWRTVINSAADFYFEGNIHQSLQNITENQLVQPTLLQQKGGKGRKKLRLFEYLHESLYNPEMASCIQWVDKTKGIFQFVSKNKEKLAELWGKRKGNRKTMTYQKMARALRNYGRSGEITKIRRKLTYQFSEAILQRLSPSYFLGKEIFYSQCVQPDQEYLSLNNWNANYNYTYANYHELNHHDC
Particulars: protein: recombinant; tags: N-terminal GST; dsDNA, one strand shown. A digest of the protocol:
as §1

In experiment [5] the target is ELF4 (Homo sapiens, UniProt Q99607 1-663). Particulars: protein: recombinant; tags: N-terminal GST; dsDNA, one strand shown. The essentials:
as §1

Experiment [6] has as its target T3, ELK4 (Homo sapiens, UniProt P28324-2 1-405).
T3 sequence: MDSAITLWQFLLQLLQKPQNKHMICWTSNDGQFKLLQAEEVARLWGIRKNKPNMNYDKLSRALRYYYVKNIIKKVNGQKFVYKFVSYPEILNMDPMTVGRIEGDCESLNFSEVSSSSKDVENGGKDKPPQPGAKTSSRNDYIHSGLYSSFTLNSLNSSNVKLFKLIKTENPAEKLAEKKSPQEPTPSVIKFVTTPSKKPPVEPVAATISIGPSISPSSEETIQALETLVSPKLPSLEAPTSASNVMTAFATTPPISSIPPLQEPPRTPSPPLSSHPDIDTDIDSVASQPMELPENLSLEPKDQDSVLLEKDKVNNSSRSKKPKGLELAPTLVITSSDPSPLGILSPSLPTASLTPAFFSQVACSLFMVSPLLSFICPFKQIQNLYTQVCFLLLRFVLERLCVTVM
Particulars: protein: recombinant; tags: N-terminal GST; dsDNA, one strand shown. The essentials: as §1

Experiment [7] concerns the target T4, ETV2 (Homo sapiens, UniProt O00321 1-342).
T4 sequence: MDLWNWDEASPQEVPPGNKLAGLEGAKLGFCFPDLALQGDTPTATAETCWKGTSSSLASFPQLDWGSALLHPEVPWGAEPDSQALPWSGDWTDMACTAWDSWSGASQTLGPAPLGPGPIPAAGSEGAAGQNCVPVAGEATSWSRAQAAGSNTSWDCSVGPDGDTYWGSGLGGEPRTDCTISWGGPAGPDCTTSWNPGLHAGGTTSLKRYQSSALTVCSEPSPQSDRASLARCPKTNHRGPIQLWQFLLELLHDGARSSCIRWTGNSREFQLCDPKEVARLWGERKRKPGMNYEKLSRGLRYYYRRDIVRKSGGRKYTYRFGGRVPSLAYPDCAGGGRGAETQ
Particulars: protein: recombinant; tags: N-terminal GST; dsDNA, one strand shown. A digest of the protocol: as §1

The target in experiment [8] is T5, ELF3 (Homo sapiens, UniProt P78545 1-371).
T5 sequence: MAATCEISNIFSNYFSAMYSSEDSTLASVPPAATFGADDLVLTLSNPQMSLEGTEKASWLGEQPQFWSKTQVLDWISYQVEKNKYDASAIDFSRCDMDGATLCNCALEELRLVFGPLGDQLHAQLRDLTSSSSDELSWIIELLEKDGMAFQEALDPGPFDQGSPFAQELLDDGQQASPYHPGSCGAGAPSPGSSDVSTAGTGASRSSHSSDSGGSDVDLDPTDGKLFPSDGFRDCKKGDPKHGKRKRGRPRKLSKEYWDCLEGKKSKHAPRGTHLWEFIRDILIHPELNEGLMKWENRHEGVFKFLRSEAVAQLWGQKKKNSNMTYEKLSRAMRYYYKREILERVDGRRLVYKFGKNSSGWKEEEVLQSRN
Particulars: protein: recombinant; tags: N-terminal GST; dsDNA, one strand shown. A digest of the protocol: as §1

The target of experiment [9] is CRX (Homo sapiens, UniProt O43186 1-299). Particulars: protein: recombinant; tags: N-terminal GST; dsDNA, one strand shown. A digest of the protocol: as §1
CRX, sequence (O43186 whole entry): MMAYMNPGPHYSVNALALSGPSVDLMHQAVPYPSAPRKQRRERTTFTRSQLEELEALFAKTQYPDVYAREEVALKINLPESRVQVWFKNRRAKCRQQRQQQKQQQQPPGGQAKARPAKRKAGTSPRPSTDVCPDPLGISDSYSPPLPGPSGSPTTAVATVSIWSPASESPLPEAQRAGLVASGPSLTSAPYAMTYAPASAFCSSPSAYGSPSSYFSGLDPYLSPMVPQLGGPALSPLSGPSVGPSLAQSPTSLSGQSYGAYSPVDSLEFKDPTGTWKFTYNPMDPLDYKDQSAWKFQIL
The target of experiment [10] is ETV1 (Homo sapiens, UniProt P50549 1-477). Particulars: protein: recombinant; tags: N-terminal GST; dsDNA, one strand shown. A digest of the protocol: as §1
ETV1, sequence (P50549 whole entry): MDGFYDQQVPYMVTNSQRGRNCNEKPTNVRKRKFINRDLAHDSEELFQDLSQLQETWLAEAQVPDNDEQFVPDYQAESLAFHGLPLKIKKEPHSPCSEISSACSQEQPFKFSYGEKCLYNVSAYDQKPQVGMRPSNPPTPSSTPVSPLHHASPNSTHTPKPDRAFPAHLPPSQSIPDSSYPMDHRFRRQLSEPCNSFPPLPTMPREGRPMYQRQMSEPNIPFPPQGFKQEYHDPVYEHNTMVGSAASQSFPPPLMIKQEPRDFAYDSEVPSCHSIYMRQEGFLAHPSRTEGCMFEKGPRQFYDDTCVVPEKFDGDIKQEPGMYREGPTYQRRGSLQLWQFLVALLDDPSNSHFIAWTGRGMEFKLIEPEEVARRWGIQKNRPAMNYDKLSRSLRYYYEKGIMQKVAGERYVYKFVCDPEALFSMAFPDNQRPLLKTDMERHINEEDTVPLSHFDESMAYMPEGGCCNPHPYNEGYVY
Experiment [11] addresses T6, ERF (Homo sapiens, UniProt P50548 1-548).
T6 sequence: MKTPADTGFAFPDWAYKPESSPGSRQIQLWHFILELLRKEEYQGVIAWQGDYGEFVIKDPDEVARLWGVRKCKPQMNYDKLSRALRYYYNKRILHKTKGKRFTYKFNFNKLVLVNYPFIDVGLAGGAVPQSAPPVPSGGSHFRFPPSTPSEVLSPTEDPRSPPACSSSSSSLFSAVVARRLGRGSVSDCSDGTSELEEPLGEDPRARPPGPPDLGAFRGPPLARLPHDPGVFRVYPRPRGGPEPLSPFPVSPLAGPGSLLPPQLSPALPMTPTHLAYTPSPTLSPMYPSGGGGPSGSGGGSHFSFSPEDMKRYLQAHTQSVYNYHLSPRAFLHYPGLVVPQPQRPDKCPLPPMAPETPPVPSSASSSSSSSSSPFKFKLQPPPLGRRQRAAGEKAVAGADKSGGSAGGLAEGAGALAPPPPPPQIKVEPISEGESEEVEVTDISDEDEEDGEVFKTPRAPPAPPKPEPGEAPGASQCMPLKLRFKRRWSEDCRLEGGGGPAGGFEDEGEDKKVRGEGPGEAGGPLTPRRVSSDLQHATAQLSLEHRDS
Particulars: protein: recombinant; tags: N-terminal GST; dsDNA, one strand shown. The essentials: as §1

Experiment [12] deals with T7, ETV3L (Homo sapiens, UniProt Q6ZN32 1-361).
T7 sequence: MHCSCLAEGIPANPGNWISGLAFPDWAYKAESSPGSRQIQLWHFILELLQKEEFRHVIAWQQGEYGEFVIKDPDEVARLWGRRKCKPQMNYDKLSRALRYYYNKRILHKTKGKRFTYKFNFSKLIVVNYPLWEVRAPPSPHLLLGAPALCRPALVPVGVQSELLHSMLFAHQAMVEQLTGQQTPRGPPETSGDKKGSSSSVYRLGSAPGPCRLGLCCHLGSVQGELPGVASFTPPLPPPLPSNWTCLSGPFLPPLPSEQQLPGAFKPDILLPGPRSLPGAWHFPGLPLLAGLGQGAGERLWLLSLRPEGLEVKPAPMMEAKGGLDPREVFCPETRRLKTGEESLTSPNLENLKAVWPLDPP
Particulars: protein: recombinant; tags: N-terminal GST; dsDNA, one strand shown. A digest of the protocol:
as §1

The target in experiment [13] is T8, ETS2 (Homo sapiens, UniProt P15036 1-469).
T8 sequence: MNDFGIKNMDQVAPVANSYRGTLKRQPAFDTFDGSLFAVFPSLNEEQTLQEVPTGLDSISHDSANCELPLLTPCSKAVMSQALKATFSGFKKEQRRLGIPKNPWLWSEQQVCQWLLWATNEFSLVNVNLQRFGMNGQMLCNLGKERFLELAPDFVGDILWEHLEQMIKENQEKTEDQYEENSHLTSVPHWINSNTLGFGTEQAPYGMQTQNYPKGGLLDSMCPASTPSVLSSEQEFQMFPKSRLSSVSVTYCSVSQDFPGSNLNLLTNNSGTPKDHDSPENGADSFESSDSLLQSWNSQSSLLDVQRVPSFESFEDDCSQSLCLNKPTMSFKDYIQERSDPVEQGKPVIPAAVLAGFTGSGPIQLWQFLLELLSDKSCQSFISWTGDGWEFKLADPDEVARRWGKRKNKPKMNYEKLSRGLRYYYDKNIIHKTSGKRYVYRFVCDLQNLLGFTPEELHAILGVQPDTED
Particulars: protein: recombinant; tags: N-terminal GST; dsDNA, one strand shown. A digest of the protocol:
as §1

Experiment [14] deals with T9, SPDEF (Homo sapiens, UniProt O95238 1-335).
T9 sequence: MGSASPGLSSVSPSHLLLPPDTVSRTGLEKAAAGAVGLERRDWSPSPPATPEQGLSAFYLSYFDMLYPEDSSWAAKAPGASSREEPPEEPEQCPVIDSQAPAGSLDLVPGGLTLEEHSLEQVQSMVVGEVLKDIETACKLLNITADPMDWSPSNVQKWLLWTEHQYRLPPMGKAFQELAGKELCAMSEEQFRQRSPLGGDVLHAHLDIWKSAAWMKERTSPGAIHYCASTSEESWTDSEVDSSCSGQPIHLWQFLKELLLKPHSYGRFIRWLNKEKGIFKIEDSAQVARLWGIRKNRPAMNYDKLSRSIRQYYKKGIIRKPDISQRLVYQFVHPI
Particulars: protein: recombinant; tags: N-terminal GST; dsDNA, one strand shown. The essentials:
as §1

For experiment [15], the target named is T10, ETV7 (Homo sapiens, UniProt Q9Y603 1-341).
T10 sequence: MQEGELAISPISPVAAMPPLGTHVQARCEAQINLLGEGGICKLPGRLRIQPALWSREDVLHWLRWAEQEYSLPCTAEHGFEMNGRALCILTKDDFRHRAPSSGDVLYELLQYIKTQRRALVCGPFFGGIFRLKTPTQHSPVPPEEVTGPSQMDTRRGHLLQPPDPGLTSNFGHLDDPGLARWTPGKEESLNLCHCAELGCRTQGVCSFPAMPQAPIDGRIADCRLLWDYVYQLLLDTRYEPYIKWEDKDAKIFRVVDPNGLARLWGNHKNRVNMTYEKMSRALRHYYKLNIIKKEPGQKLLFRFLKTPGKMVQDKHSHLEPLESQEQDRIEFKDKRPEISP
Particulars: protein: recombinant; tags: N-terminal GST; dsDNA, one strand shown. The essentials: as §1

Experiment [16] concerns the target T11, ELF5 (Homo sapiens, UniProt Q9UKW6-2 1-255).
T11 sequence: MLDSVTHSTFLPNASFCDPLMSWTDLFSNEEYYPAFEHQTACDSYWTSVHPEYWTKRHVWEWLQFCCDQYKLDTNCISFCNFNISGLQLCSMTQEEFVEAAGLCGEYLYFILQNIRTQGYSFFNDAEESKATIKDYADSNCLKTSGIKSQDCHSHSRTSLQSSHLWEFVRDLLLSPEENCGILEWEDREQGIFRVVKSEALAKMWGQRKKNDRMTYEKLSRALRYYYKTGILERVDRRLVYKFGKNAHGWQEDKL
Particulars: protein: recombinant; tags: N-terminal GST; dsDNA, one strand shown. A digest of the protocol: as §1

Experiment [17] has as its target T12, ETV3 (Homo sapiens, UniProt P41162-2 1-143).
T12 sequence: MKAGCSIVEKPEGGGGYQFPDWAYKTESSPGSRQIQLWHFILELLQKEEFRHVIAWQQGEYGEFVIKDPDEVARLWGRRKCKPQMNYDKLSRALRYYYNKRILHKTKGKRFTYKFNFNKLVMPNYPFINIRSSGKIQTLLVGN
Particulars: protein: recombinant; tags: N-terminal GST; dsDNA, one strand shown. A digest of the protocol: as §1

For experiment [18], the target named is ETV6 (Homo sapiens, UniProt P41212 1-452). Particulars: protein: recombinant; tags: N-terminal GST; dsDNA, one strand shown. The essentials:
as §1

HSF1, sequence (Q00613 whole entry): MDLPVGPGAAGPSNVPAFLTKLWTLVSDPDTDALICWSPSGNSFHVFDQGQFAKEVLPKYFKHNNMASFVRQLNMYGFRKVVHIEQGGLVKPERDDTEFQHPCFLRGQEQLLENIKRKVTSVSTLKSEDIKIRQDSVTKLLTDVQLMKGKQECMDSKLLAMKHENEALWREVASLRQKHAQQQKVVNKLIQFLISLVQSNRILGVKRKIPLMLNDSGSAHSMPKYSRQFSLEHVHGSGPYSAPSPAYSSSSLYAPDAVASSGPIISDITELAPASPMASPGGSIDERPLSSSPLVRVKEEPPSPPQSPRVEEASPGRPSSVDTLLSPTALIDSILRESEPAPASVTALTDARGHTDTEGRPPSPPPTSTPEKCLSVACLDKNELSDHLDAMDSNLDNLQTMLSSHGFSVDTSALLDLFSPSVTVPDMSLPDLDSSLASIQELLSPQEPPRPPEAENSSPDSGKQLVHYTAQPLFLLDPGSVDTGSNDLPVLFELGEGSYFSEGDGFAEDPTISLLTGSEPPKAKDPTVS
ELF4, sequence (Q99607 whole entry): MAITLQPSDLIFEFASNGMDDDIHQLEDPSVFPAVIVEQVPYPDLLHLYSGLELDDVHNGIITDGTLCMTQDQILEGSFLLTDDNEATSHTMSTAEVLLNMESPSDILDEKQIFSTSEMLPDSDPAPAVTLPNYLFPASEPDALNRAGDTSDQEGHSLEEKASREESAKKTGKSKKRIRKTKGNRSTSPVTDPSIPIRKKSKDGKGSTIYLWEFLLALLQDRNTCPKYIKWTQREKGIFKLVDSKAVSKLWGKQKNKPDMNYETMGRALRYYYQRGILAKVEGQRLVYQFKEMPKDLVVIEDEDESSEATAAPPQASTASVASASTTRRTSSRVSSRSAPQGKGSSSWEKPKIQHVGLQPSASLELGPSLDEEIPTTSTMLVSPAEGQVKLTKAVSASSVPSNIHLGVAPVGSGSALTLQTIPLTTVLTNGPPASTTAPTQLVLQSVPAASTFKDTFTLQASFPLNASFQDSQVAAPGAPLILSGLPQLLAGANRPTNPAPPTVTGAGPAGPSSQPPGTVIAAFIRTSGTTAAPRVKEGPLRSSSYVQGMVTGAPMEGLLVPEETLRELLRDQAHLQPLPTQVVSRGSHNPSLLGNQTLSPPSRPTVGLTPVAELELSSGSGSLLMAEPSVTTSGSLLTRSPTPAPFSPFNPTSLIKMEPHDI
ETV6, sequence (P41212 whole entry): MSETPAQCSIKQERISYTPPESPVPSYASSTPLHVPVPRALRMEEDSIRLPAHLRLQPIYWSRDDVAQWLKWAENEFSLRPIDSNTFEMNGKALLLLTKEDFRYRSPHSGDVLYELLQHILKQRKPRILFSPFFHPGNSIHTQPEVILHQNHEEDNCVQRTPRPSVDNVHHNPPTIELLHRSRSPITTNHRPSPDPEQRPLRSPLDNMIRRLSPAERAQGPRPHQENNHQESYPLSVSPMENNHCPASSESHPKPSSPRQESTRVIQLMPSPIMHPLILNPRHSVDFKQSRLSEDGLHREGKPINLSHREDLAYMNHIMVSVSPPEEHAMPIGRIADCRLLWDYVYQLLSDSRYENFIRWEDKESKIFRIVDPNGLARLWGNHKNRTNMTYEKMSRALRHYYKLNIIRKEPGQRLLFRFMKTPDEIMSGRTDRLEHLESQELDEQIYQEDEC

Take TAACGC: the binding signal in [1] was 1.19 fold enrichment (6-mer frequency, TF over GST control); in experiment [2] it was 1.22 fold enrichment (6-mer frequency, TF over GST control); in experiment [3], 1.28 fold enrichment (6-mer frequency, TF over GST control); in experiment [4] it was 1.05 fold enrichment (6-mer frequency, TF over GST control); in [5], 1.15 fold enrichment (6-mer frequency, TF over GST control); in experiment [6] it was 1.17 fold enrichment (6-mer frequency, TF over GST control). In addition, the binding signal was 1.13 fold enrichment (6-mer frequency, TF over GST control) in experiment [7]; 1.17 fold enrichment (6-mer frequency, TF over GST control) in experiment [8]; 1.63 fold enrichment (6-mer frequency, TF over GST control) in experiment [9]; 1.12 fold enrichment (6-mer frequency, TF over GST control) in experiment [10]; 1.06 fold enrichment (6-mer frequency, TF over GST control) in experiment [11]; 1.18 fold enrichment (6-mer frequency, TF over GST control) in [12]. Further, the binding signal in [13] was 1.15 fold enrichment (6-mer frequency, TF over GST control); in experiment [14] it was 1.15 fold enrichment (6-mer frequency, TF over GST control); in experiment [15], 1.01 fold enrichment (6-mer frequency, TF over GST control); in experiment [16] it was 1.13 fold enrichment (6-mer frequency, TF over GST control); in experiment [17], 1.2 fold enrichment (6-mer frequency, TF over GST control); in [18], 1.17 fold enrichment (6-mer frequency, TF over GST control).
